The source of these data is PubChem BioAssay (NCATS).

Unmarked numbers belong to inactive results. Calls come from the whole dose curve; as a rule, active = well fitted activation curve with a large enough effect; inconclusive = small, poorly fitted or top-dose-only effect; inactive = flat fitted curve, though single readings scatter.

This assay is described as follows: Confirmation and Secondary Assay for Modulators of Hemoglobin Beta Chain Splicing at IVS2 654 locus (AID 910).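 Note: HeLa cells stably carrying EGFP split by mutant beta-globin IVS2-654 intron; % of control where 0% means no effect.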 Particulars: HeLa EGFP-654 splicing reporter, GFP fluorescence, 48 h; series mostly up to 46.1 µM; activation (splicing correction): at the top concentration. The text has this: NIH Chemical Genomics Center [NCGC] NIH Molecular Libraries Screening Centers Network [MLSCN] MLSCN Grant: 1 X01 MH080684-01 PI Name: Dr. Ryszard Kole NCGC Assay Overview: Modulation of Alternative Splicing as Therapy Abnormal splicing is associated with a number of diseases, including cancer and genetic diseases such as cystic fibrosis, muscular dystrophy and beta-thalassemia. Alteration of disease associated splicing patterns provides a promising target for treatment. […] Mutations in the second intron of the b-globin gene at positions 654 or 705 are clinically relevant and cause mis-splicing which results in an out of frame gene product. […] EGFP-654 HeLa Cells as screen system. HeLa cell lines were stably transfected with a construct in which the EGFP (enhanced green fluorescent protein) cDNA was interrupted by the second intron of the beta-globin gene (IVS2-654). The ISV2 intron contains mutations which cause mis-splicing of EGFP and premature termination of EGFP which results in a nonfluorescent protein product. […] Expression of the transgene was driven by the CMV promoter. We concluded that a low molecular weight compound, which restored correct splicing of intron 2 would also generate functional EGFP protein, resulting in a fluorescent signal. Thus, the HeLa cells that express the EGFP-654 construct can be used for high throughput screening of a chemical library.
NCGC Assay Protocol Summary: Confirmatory Screening. Freshly thawed HeLa EGFP-654 cells were seeded in 5 ul of optimem media (Invitrogen) containing 2 % fetal calf serum (Hyclone) and 1x penicillin/streptomycin (Invitrogen) at a concentration of 500 cells per well in 1536-well plates. Cells were incubated overnight at 37C in 5% CO2. The next day, cells were treated with DMSO, 500 nM antisense ISV2 654 PNA control oligo, or library compound and allowed to grow at 37C in 5% CO2 for 2 days. The PNA oligo blocked the mutation site in the intron and allowed proper (wild type) splicing to occur, resulting in full length EGFP expression and also allowed for optimization of the assay parameters. Plates were read in the Acumen Explorer (TTP Labtech) using 488 nm laser excitation and 500-520 nm emission PMT filter in a 1 x 8 uM capture mode. Fluorescnet objects ranging in size from 5 to 250 uM were measured and the total peak GFP intensity for each well was used for data analysis. Keywords: Thalassemia, beta-thalassemia, beta-globin, EGFP, ISV2 654, ISV2 705, SSO, PNA, antisense, splicing, MLSMR, MLSCN, NIH Roadmap, qHTS, NCGC
In the case of `CC(C)[N+](C)(CCC(C(N)=O)(c1ccccc1)c1ccccc1)C(C)C`, the “activation (splicing correction)” value was 2.37%.
Regarding `CN(C)C(=S)SSC(=S)N(C)C`, the “activation (splicing correction)” value is 3.46%.
Take `CCCCCCCCCCCCCCCC[n+]1ccccc1`: the “activation (splicing correction)” value was -6.86%.
Regarding `CC[n+]1c(-c2ccccc2)c2cc(N)ccc2c2ccc(N)cc21`, the “activation (splicing correction)” value is -1.33% [at 38.3 µM].
Turning to `NC(=O)CN1CCCC1=O`, the “activation (splicing correction)” value is 6.58%.
Take `CCCCCCCCC(=O)NCc1ccc(O)c(OC)c1`: the “activation (splicing correction)” value is -0.667% [at 38.3 µM].
As for `CN(C)C(=O)Oc1cc(OC(=O)N(C)C)cc(C(O)CNC(C)(C)C)c1` (stereo not drawn), the “activation (splicing correction)” value is 2.99% [at 38.3 µM].
Regarding `CCNc1nc(Cl)nc(NCC)n1`, the “activation (splicing correction)” value is 0.99% [at 38.3 µM].
The figure for `Cc1ccc(N=CN(C)C=Nc2ccc(C)cc2C)c(C)c1` is 0.84%; for `O=C(NC(=O)c1c(F)cccc1F)Nc1cc(Cl)c(OC(F)(F)C(F)C(F)(F)F)cc1Cl` (stereo not drawn) it is -1.72%.
Regarding `CCCC(C)C1(CC)C(=O)N=C(S)NC1=O` (stereo not drawn), the “activation (splicing correction)” value is -0.187% [at 38.3 µM].
Take `Clc1ccc(CSC(Cn2ccnc2)c2ccc(Cl)cc2Cl)cc1` (stereo not drawn): the “activation (splicing correction)” value was -8.12%.
Regarding `COc1ccc(C(=O)N2CCCC2=O)cc1`, the “activation (splicing correction)” value was 1.3% [at 38.3 µM].
Take `Clc1ccc(C(OCCN2CCCCC2)c2ccccc2)cc1` (stereo not drawn): the “activation (splicing correction)” value was -2.5%.
Consider `c1ccc2nc(N3CCNCC3)ccc2c1`, for which the “activation (splicing correction)” value was 1.84% [at 38.3 µM].
As to `COC(=O)C1=CCCN(C)C1`, the “activation (splicing correction)” value is 0.791%.
The value for `N#Cc1nn(-c2c(Cl)cc(C(F)(F)F)cc2Cl)c(N)c1S(=O)C(F)(F)F` (stereo not drawn) was -6.83%; that for `Clc1ccc(CO/N=C(\Cn2ccnc2)c2ccc(Cl)cc2Cl)c(Cl)c1` was -9.26%.
